Data published in PubChem BioAssay (Tox21).
Calls of active or inactive are those of the source. The call rests on the fitted dose curve; in most records, active means well fitted curve in the direction sought with a large enough effect in the repeat runs; inconclusive means weak or mixed curves; inactive means flat fitted curve, though single readings scatter.

Assay: qHTS assay to test for compound auto fluorescence at 460 nm (blue) in HEK293 cell free culture (AID 720681)
Details: cell-free medium, autofluorescence 405/460 nm (blue); series mostly up to 91.3 µM; fluorescence, % of fluorescent control: at the top concentration
From the text: U.S. Tox21 Program National Center for Advancing Translational Sciences [NCATS] NIH Chemical Genomics Center [NCGC] U.S. Environmental Protection Agency [EPA] National Institutes of Environmental Health Sciences [NIEHS] National Toxicology Program [NTP] U.S. Food and Drug Administration [FDA] Tox21 Assay Overview: Compound auto fluorescence often interferes with screening of the compound library against various biological targets and signaling pathways. Some of these compounds may have fluorophoric properties. Such properties may interfere with the assay outputs resulting in false positives and/or negatives. To decrease such complications and ensure the compound activities are relevant in terms of biological response, the Tox21 10K compound library was screened for auto fluorescence. From the fluorophores used as reporter signals in our screening assays, the auto fluorescence equivalencies of compounds against three fluorophores have been evaluated: Triamterene, Fluorescein and Rose Bengal sodium for blue, green and red fluorescence, respectively. The fluorescence intensities were measured using Excitation/Emission wavelengths at 405/460nm, 485/535nm and 540/590nm for blue, green and red labels, respectively. This assay includes the blue fluorescence data.
Tox21 Assay Protocol Summary: 5 uL of culture medium (DMEM containing 10% FBS) per well was dispensed into black wall/clear bottom 1536-well plates using a Multidrop Combi Dispenser (ThermoFisher Scientific, Waltham, MA). After 23 nL compound or DMSO vehicle was transferred into assay plate by a pintool work station (Kalypsys, San Diego, CA), fluorescence intensities in the assay plates were measured by an Envision (PerkinElmer, Shelton, CT) plate reader using three labels for measuring blue, green and red fluorescence at […] 460, 535 and 590nm respectively.
On the % scale 0 is the no-effect control and ±100 the full control effect.

Compound | fluorescence, % of fluorescent control | Potency
C[C@]12Cc3nonc3C[C@@H]1CC[C@@H]1[C@@H]2CC[C@@]2(C)[C@H]1CC[C@]2(C)O | -0.0444% [at 46 µM] (inactive) | 
CC(C)C1CCC(Cc2ccc(Cl)cc2)C1(O)Cn1cncn1 (stereo not given) | 0.132% (inactive) | 
CC(C)(C)C(O)/C(=C\c1ccc(Cl)cc1Cl)n1cncn1 (stereo not given) | -0.173% [at 95.7 µM] (inactive) | 
N#CCCSCCC#N | 0.169% (inactive) | 
CCOc1cc(C(C)(C)C)ccc1C1COC(c2c(F)cccc2F)=N1 (stereo not given) | -0.0333% (inactive) | 
CCCCCCCCCCCCCCC(Br)C(=O)O (stereo not given) | 0.0006% (inactive) | 
O=C/C(Cl)=C(/Cl)C(=O)O |  | inactive
Clc1ccc(-c2ccc(Cl)c(Cl)c2Cl)c(Cl)c1Cl | 0.0622% (inactive) | 
CC1(C)CC/C(=C/c2ccc(Cl)cc2)C1(O)Cn1cncn1 (stereo not given) | -0.205% (inactive) | 
CC(C)OC(=O)C(O)(c1ccc(Cl)cc1)c1ccc(Cl)cc1 | 0.0913% (inactive) | 
CC(C)(C)c1ccc(CSc2cnn(C(C)(C)C)c(=O)c2Cl)cc1 | -0.0963% (inactive) | 
CCCCOCN(C(=O)CCl)c1c(CC)cccc1CC | -0.154% (inactive) | 
O=[N+]([O-])O.O=[N+]([O-])O.[Cd] | 0.0793% (inactive) | 
CCCSP(=O)(OCC)SCCC | -0.391% [at 95.7 µM] (inactive) | 
O=[N+]([O-])c1cc([N+](=O)[O-])c2ccccc2c1 | -0.42% (inactive) | 
Cc1cc(C(C)(C)c2cc(C)c(O)c(C)c2)cc(C)c1O | -0.0325% (inactive) | 
S=C(SSC(=S)N1CCCCC1)N1CCCCC1 | -0.014% [at 46 µM] (inactive) | 
N#CCCC(Br)(C#N)CBr (stereo not given) | 0.432% (inactive) | 
Clc1ccc(CSC(Cn2ccnc2)c2ccc(Cl)cc2Cl)cc1 (stereo not given) | 0.0923% [at 18.6 µM] (inactive) | 
O=S(=O)(c1ccc(Cl)cc1)c1ccc(Cl)cc1 | -0.39% [at 95.7 µM] (inactive) | 

Compound | fluorescence, % of fluorescent control | Potency
N#CNC#N | -0.0468% [at 95.7 µM] (inactive) | 
CC(C)CC(C)Nc1ccc(Nc2ccccc2)cc1 (stereo not given) | 0.416% (inactive) | 
C[C@H]1CC[C@@H]2[C@@H](C)[C@H]3[C@H](C[C@H]4[C@@H]5CC=C6CC(O[C@@H]7O[C@H](CO)[C@H](O)[C@H](O[C@@H]8O[C@H](CO)[C@@H](O)[C@H](O)[C@H]8O)[C@H]7O[C@H]7O[C@@H](C)[C@H](O)[C@@H](O)[C@H]7O)CC[C@]6(C)[C@H]5CC[C@]34C)N2C1 (stereo not given in full) |  | inactive
O=C(O)COc1nc(Cl)c(Cl)cc1Cl | -0.331% [at 95.7 µM] (inactive) | 
CN(C)S(=O)(=O)N(SC(F)(Cl)Cl)c1ccccc1 | -0.286% (inactive) | 
O=c1[nH]c2ccccc2n1CCCN1CCC(n2c(=O)[nH]c3cc(Cl)ccc32)CC1 | 0.103% [at 46 µM] (inactive) | 
CCCCCCCCCCCCBr | 0.0116% (inactive) | 
COP(=O)(OC)SCn1c(=O)oc2cc(Cl)cnc21 | -0.347% (inactive) | 
Nc1ccccc1C(=O)OC/C=C/c1ccccc1 | 0.0249% (inactive) | 
CN(C)C(=S)S |  | inactive
Cc1cc(C(F)(C(F)(F)F)C(F)(F)F)ccc1NC(=O)c1cccc(I)c1C(=O)NC(C)(C)CS(C)(=O)=O | -0.0797% (inactive) | 
CC(C)CCCCCCCOP(=O)(Oc1ccccc1)Oc1ccccc1 | -0.0262% (inactive) | 
O=C(CCl)C(Cl)Cl | 0.186% (inactive) | 
CCCN(CCC)CCc1c[nH]c2ccccc12 | -0.0067% (inactive) | 
CCCCCCCCCCCCCN1CC(C)OC(C)C1 (stereo not given) | -0.0565% (inactive) | 
CCc1nn(C)c(C(=O)NCc2ccc(C(C)(C)C)cc2)c1Cl | 0.0594% (inactive) | 
CCC(C)(C)C(=O)OC1=C(c2ccc(Cl)cc2Cl)C(=O)OC12CCCCC2 | 0.0062% (inactive) | 
CC(=O)/C=C/c1ccc2c(c1)OCO2 | 0.707% (inactive) | 
Cc1cc(C)c(C2=C(OC(=O)CC(C)(C)C)C3(CCCC3)OC2=O)c(C)c1 | -0.133% [at 95.7 µM] (inactive) | 
ClC1=C(Cl)[C@]2(Cl)[C@@H]3[C@@H]4C[C@@H]([C@H]5O[C@@H]45)[C@@H]3[C@@]1(Cl)C2(Cl)Cl | -0.28% (inactive) | 
